Measurements: the supplement of paper PMC10849652
Targets with a hit are over-represented here; the source holds about 7,900 in all. About 0.6% of all pairs of compound and target were hits. Unmarked numbers belong to inactive results.

compound: NC1(c2ccc(-c3nc4ccn5c(=O)[nH]nc5c4cc3-c3ccccc3)cc2)CCC1; experiment: log2 fold change, soluble protein after heating vs DMSO (PISA); higher = thermal stabilisation; K562 cells, 10 uM, 30 min; active = over 0.2 and 3.5 SD of the protein, either way, in both replicates (recomputed)
Method in brief: (§1)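 Soluble protein was quantified by TMTpro 16plex LC-MS/MS after channel sums were equalised. It was obtained as the supernatant after 21,000xg for 90 min from pooled aliquots of K562 cells (2×10^6 cells/mL, 10 μM compound, 30 min) heated for 3 min across 48°C-58°C and extracted in PBS with 0.5% NP-40 at 4°C. Thermal stability values are relative to control samples and come from duplicates. They are given as log2 fold changes.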

Chain of UniProt P13010 (P13010 whole entry, looked up): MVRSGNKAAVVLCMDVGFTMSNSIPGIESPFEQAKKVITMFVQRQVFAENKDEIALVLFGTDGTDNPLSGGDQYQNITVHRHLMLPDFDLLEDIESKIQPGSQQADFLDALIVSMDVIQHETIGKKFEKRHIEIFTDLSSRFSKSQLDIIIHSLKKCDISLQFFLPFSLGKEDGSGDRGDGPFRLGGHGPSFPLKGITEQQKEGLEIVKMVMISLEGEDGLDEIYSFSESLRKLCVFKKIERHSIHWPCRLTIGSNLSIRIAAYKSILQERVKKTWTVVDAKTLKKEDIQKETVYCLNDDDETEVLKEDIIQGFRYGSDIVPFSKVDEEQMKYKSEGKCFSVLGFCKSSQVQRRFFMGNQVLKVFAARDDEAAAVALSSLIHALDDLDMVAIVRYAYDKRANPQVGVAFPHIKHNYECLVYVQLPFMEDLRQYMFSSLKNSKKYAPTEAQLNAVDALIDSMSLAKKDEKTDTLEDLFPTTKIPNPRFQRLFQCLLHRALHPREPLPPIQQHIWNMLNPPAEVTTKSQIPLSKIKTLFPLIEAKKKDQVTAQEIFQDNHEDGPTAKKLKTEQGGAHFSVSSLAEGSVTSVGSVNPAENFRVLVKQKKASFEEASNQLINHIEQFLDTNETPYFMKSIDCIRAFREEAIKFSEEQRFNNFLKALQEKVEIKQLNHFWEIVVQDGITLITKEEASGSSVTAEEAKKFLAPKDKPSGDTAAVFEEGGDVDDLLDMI
Chain of UniProt Q8IWV8 (Q8IWV8 whole entry, looked up): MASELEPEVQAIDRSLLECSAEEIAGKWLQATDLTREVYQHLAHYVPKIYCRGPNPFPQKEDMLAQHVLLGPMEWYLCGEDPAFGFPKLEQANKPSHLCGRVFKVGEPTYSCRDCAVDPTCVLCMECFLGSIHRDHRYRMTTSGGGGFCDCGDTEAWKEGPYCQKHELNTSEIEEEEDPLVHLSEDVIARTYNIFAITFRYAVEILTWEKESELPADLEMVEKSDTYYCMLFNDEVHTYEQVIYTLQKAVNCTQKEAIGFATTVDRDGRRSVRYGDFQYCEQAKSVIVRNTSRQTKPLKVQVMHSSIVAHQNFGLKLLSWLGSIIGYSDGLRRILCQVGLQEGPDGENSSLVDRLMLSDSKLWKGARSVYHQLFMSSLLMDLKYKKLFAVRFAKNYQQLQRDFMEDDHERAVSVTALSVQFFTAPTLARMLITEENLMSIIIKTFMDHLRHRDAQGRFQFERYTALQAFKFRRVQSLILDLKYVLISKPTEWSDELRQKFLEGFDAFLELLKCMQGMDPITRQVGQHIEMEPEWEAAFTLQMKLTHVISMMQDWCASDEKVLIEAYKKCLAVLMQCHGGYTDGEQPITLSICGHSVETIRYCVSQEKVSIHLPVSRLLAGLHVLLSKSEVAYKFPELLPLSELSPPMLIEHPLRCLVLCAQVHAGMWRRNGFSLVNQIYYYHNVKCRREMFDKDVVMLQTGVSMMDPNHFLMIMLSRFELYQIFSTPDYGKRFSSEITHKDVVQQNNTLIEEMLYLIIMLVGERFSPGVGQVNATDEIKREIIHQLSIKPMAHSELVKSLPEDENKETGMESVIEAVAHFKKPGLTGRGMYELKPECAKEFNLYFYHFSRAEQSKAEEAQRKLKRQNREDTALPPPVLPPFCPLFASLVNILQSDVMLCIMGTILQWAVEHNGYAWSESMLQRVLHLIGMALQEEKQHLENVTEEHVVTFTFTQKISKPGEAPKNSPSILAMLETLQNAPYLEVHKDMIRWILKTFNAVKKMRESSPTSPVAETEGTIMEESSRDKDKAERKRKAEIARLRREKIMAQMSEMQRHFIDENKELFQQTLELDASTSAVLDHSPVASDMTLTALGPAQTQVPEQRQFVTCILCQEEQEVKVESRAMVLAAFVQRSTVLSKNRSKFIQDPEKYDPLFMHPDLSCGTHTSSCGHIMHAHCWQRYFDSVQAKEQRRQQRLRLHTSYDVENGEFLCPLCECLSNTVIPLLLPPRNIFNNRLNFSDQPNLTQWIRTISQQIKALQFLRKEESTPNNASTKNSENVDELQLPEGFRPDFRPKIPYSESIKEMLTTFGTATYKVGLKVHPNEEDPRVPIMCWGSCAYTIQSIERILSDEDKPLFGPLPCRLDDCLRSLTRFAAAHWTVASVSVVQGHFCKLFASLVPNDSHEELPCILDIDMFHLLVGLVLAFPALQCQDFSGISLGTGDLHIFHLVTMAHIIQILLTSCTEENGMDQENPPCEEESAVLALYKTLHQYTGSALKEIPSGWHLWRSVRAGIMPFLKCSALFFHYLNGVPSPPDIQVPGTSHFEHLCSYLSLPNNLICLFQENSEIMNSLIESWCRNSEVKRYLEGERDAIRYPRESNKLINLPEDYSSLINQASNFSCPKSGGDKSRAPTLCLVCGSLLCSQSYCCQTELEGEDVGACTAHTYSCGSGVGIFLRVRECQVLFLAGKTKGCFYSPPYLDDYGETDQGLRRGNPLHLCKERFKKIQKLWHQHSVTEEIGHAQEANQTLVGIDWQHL
Chain of UniProt Q9NV66 (Q9NV66 whole entry, looked up): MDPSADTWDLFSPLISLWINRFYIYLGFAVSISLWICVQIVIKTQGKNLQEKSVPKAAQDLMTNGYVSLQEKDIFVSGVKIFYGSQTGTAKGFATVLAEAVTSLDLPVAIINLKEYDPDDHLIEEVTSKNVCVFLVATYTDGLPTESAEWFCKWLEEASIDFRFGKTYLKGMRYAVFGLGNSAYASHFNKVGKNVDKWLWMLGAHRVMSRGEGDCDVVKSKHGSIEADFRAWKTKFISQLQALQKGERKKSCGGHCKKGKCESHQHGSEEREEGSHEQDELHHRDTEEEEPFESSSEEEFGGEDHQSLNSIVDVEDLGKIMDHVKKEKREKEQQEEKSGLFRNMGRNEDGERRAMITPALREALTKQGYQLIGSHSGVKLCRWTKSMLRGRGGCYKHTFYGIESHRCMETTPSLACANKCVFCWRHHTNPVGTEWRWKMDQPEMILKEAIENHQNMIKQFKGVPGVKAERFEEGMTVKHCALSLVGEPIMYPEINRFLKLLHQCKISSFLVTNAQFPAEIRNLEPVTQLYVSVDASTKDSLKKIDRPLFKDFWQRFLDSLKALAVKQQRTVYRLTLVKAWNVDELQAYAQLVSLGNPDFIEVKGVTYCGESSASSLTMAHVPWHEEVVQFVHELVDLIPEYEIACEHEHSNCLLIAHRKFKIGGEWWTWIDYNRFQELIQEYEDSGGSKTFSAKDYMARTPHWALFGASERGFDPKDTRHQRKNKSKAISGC
Chain of UniProt Q5R3I4 (Q5R3I4 whole entry, looked up): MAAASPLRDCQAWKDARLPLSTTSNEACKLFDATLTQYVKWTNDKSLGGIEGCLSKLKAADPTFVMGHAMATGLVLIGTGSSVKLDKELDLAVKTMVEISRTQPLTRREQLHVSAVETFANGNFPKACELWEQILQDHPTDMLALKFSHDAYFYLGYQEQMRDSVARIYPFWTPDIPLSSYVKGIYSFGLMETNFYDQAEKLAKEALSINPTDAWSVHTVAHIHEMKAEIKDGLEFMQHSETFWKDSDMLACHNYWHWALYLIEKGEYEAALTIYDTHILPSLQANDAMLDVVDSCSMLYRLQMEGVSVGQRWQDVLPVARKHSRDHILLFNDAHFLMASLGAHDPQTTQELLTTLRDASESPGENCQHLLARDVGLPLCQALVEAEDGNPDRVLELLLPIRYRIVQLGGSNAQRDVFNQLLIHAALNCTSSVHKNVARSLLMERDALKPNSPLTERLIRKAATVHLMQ
Chain of UniProt O75554 (O75554 whole entry, looked up): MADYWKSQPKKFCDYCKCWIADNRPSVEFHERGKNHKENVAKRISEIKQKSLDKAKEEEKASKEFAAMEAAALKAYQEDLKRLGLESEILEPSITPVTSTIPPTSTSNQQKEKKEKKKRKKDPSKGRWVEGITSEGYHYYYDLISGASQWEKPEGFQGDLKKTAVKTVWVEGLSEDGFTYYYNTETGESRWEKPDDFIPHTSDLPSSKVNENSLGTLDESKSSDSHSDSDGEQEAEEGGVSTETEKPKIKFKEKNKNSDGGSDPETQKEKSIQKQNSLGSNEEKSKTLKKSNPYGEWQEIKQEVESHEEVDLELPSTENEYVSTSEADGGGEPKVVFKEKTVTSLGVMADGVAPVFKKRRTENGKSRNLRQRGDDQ
Chain of UniProt Q99986 (Q99986 whole entry, looked up): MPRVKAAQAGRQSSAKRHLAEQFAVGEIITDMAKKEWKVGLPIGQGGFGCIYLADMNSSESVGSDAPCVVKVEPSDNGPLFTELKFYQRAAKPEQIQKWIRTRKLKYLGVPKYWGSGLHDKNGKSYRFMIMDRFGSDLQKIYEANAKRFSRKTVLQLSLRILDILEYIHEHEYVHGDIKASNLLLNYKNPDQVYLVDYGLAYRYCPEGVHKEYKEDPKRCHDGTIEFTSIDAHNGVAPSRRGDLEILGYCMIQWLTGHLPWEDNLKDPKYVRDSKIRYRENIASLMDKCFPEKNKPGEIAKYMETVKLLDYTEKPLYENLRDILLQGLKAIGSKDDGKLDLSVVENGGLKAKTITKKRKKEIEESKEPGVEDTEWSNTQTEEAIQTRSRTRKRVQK
Chain of UniProt Q9BZI7 (Q9BZI7 whole entry, looked up): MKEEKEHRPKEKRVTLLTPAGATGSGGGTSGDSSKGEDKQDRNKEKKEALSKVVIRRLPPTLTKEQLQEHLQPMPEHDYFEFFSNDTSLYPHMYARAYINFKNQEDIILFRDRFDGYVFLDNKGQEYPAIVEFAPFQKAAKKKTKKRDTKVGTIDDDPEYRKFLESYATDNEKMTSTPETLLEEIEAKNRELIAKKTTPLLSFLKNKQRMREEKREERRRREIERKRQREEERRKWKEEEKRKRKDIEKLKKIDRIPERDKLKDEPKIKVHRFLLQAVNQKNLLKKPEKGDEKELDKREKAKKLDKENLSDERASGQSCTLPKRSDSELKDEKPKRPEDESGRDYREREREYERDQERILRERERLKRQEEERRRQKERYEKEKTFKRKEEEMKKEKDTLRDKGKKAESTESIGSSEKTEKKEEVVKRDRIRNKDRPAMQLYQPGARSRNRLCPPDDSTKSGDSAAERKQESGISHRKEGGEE
Chain of UniProt Q8N4H5 (Q8N4H5 whole entry, looked up): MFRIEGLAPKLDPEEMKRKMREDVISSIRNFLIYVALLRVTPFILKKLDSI

| Target | log2 fold change |
| --- | --- |
| TRAPPC2L (UniProt Q9UL33) | -0.126 |
| UGDH (UniProt O60701) | -0.033 |
| WDR7 (UniProt Q9Y4E6) | 0.104 |
| TOMM5 isoform 2 (UniProt Q8N4H5) | -0.083 |
| USP7 (UniProt Q93009) | -0.263 |
| TYW1 (UniProt Q9NV66) | 0.004 |
| UBR2 (UniProt Q8IWV8) | 0.039 |
| TMEM161A (UniProt Q9NX61) | -0.132 |
| XPNPEP1 isoform 3 (UniProt Q9NQW7) | -0.126 |
| XRCC6 (UniProt P12956) | -0.139 |
| TNPO2 (UniProt O14787) | -0.268 |
| TRMT10C (UniProt Q7L0Y3) | -0.137 |
| UHRF1BP1L (UniProt A0JNW5) | -0.028 |
| TUBA4A (UniProt P68366) | -0.063 |
| USP3 (UniProt Q9Y6I4) | -0.218 |
| WBP4 (UniProt O75554) | 0.006 |
| VTA1 (UniProt Q9NP79) | -0.185 |
| UBE3D (UniProt Q7Z6J8) | -0.004 |

| Target | log2 fold change |
| --- | --- |
| VPS16 (UniProt Q9H269) | -0.211 |
| TXNRD1 (UniProt Q16881) | -0.077 |
| TMEM177 (UniProt Q53S58) | -0.043 |
| WDCP (UniProt Q9H6R7) | -0.011 |
| TMEM223 (UniProt A0PJW6) | -0.1 |
| VRK1 (UniProt Q99986) | -0.11 |
| UBE2S (UniProt Q16763) | -0.033 |
| XRCC5 (UniProt P13010) | -0.122 |
| TMEM9 (UniProt Q9P0T7) | -0.113 |
| TRMT10A (UniProt Q8TBZ6) | -0.075 |
| TNPO1 (UniProt Q92973) | -0.157 |
| WARS2 (UniProt Q9UGM6) | -0.101 |
| VPS53 isoform 4 (UniProt Q5VIR6) | -0.105 |
| TSG101 (UniProt Q99816) | -0.157 |
| U2AF1 isoform 2 (UniProt Q01081) | 0.058 |
| UPF3B (UniProt Q9BZI7) | 0.315 |
| VPS50 (UniProt Q96JG6) | -0.11 |
| TTC38 (UniProt Q5R3I4) | -0.263 |

compound: NCC(=O)Nc1ccc(-n2nc(C(F)(F)F)cc2-c2ccc3c(ccc4ccccc43)c2)cc1; experiment: as above
Method in brief: as §1

| Target | log2 fold change |
| --- | --- |
| TRAPPC2L (UniProt Q9UL33) | 0.054 |
| UGDH (UniProt O60701) | -0.095 |
| WDR7 (UniProt Q9Y4E6) | -0.019 |
| TOMM5 isoform 2 (UniProt Q8N4H5) | 0.084 |
| USP7 (UniProt Q93009) | -0.07 |
| TYW1 (UniProt Q9NV66) | 0.013 |
| UBR2 (UniProt Q8IWV8) | 0.007 |
| TMEM161A (UniProt Q9NX61) | -0.101 |
| XPNPEP1 isoform 3 (UniProt Q9NQW7) | -0.07 |
| XRCC6 (UniProt P12956) | -0.08 |
| TNPO2 (UniProt O14787) | -0.054 |
| TRMT10C (UniProt Q7L0Y3) | -0.018 |
| UHRF1BP1L (UniProt A0JNW5) | 0.055 |
| TUBA4A (UniProt P68366) | 0.028 |
| USP3 (UniProt Q9Y6I4) | -0.115 |
| WBP4 (UniProt O75554) | 0.111 |
| VTA1 (UniProt Q9NP79) | -0.045 |
| UBE3D (UniProt Q7Z6J8) | 0.027 |

| Target | log2 fold change |
| --- | --- |
| VPS16 (UniProt Q9H269) | 0.007 |
| TXNRD1 (UniProt Q16881) | -0.007 |
| TMEM177 (UniProt Q53S58) | 0.347 (active) |
| WDCP (UniProt Q9H6R7) | -0.025 |
| TMEM223 (UniProt A0PJW6) | 0.071 |
| VRK1 (UniProt Q99986) | -0.144 |
| UBE2S (UniProt Q16763) | -0.086 |
| XRCC5 (UniProt P13010) | -0.058 |
| TMEM9 (UniProt Q9P0T7) | 0.063 |
| TRMT10A (UniProt Q8TBZ6) | -0.109 |
| TNPO1 (UniProt Q92973) | -0.06 |
| WARS2 (UniProt Q9UGM6) | -0.08 |
| VPS53 isoform 4 (UniProt Q5VIR6) | -0.021 |
| TSG101 (UniProt Q99816) | -0.033 |
| U2AF1 isoform 2 (UniProt Q01081) | -0.096 |
| UPF3B (UniProt Q9BZI7) | 0.096 |
| VPS50 (UniProt Q96JG6) | -0.046 |
| TTC38 (UniProt Q5R3I4) | -0.09 |
